Data from the supplement of paper PMC3334620.
In all, about 33,000 sequences were measured (“E-score (-0.5 to 0.5)”: median about -0.021, highest 2% from about 0.32 on). What follows is part of a selection rich in the highest values, with near analogues and random picks from the rest.

biological target: T1, Zap1 (UniProt P47043); test: PBM E-score (8-mer binding enrichment) (E-score (-0.5 to 0.5)); higher = stronger / more preferred TF binding; conditions: protein concentration: 200 nM; construct: GST-full length
T1 sequence: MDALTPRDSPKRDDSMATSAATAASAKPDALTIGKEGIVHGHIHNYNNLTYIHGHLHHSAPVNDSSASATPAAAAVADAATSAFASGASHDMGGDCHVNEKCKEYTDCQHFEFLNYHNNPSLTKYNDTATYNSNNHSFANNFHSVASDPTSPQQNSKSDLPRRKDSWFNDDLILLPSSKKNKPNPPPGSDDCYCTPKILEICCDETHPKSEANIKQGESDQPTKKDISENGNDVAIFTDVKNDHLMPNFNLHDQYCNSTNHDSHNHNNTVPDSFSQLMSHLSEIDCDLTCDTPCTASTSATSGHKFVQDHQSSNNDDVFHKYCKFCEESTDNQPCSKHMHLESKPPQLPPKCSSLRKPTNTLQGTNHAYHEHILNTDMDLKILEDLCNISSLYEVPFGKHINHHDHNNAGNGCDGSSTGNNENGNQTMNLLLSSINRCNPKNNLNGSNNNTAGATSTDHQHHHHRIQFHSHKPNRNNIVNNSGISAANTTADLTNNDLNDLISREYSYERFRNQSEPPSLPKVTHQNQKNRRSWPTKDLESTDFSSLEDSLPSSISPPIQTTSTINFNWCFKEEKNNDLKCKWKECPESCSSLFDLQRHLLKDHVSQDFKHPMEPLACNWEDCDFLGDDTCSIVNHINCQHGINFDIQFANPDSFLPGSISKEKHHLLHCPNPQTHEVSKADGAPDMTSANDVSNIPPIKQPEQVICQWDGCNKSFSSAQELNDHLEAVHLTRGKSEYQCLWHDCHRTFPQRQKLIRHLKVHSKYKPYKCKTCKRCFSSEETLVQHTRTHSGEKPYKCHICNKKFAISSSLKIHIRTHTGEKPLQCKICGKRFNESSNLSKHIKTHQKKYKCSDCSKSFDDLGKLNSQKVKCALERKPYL
Summary of the method: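 Each ungapped eight-base word and its reverse complement, pooled, received an E-score from the Universal PBM Analysis Suite. Underlying scans, normalised with masliner, recorded fluorescent anti-GST bound to GST-tagged yeast transcription factors. These were applied at about 100-200 nM to universal all-10-mer Agilent arrays double-stranded by primer extension.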

Sequence	PBM E-score
CCAGGGCG	-0.178
ATCGAACG	-0.183
AAACTTCT	0.0376
CAAAACCA	0.311
CCAGGTAC	0.17
ATCCTCAC	0.0272
CTAGCAAC	-0.0149
CTTCAAAA	0.0592
CCGAGACC	0.197
AAGGTATC	0.255
ACCTTTCT	0.372
AGAACCCT	0.321
CATGGTTA	0.415
ATACACGC	-0.091
ACTGGGAG	-0.25
GTTGAGAA	-0.027
ATGGTTAG	0.316
CCGTACCC	0.275
GGACAGCC	-0.0735
AATAGGGA	-0.0102
AAACGGAA	0.127
CAAGGTAA	0.191
ACCCTATA	0.354
CCCCTTAG	0.107
CAGGTTAG	0.212

Sequence	PBM E-score
GGGTTTAC	0.316
TCCCTCCA	-0.134
TAGGACGA	-0.113
GCTCGAGC	-0.169
TCCCTTAA	0.0619
AGTGGTTC	0.129
GGAGACGA	-0.032
GGCGATCA	-0.283
CCATTGAA	0.174
CGATAGAG	-0.236
CGGTAACC	0.47
ACATGCCG	-0.241
CACACCTA	-0.0992
CAGTACTA	0.164
ACCGATAC	0.0986
CAACTAAG	-0.00117
ACCTTAAA	0.247
CTGGGTTA	0.369
TATTAGGA	0.0916
CGCTATCA	-0.078
CAAGGTAC	0.357
CAGGGGTC	0.321
AATAACAG	0.118
ACCCTTGC	0.381
CAGAAGCC	-0.173

Sequence	PBM E-score
CAATAACG	0.138
CGAGAGGA	-0.0403
ACCATTTG	0.221
AAGACCAC	0.0451
TAAGGGCA	-0.0345
AGAACCCC	0.294
AACGCTTC	-0.128
AAGGTTGC	0.343
AACCCGGT	0.249
AGATTGAA	-0.0374
AGTAGTCA	-0.276
GGCTCAGA	-0.101
ACAAACTG	-0.16
CCCCTAGG	0.16
AGTTGTGA	0.193
CGTAGCGA	-0.251
ATGTAACG	0.0833
GCGGTTCC	0.217
TAACCCCA	0.424
ACGTTAAC	0.0746
ACACCCTG	0.21
ACCCCTGG	0.289
ATAAAGAT	0.00332
CCTTATAG	0.262
AGTGGTTA	0.434

Sequence	PBM E-score
ATGAGCAA	-0.0417
AATCAGCA	-0.0933
ACACGCTA	-0.194
AAGATGCG	-0.058
CCAGGTAA	0.041
CTGGGTTC	0.0979
CGCGGTGA	0.144
CGGTGACG	0.0241
ACCCTAGG	0.428
GCATAGGA	-0.135
ATAAAGCA	-0.0384
TACCTATA	0.337
GACCCCGA	0.244
TACCTACA	0.137
CTAGGTAA	0.0356
CAGTAACA	-0.0862
CGAGCGAA	-0.162
GTAATCAA	0.146
CACCTTAG	0.245
ACTTCTCT	-0.0321
AGGGTCAG	0.24
GGATAACA	-0.0812
AGGTTGTA	0.338
AAAAGCAG	-0.0944
CCCCAGTA	-0.0431

Sequence	PBM E-score
CGGGTACG	0.0198
TATACTAA	0.0714
AGGGGTCA	0.438
GGTCACGA	0.391
AGATACCC	0.325
GGACCCTA	0.159
TCCCATAA	0.182
AATACCCT	0.379
GGTTAAAA	0.385
ACCCTCCT	0.189
AAACCGGA	0.00487
GCTGGGGA	-0.0703
AAGGTCGA	0.176
GACAGCGA	-0.275
CCACCCTC	0.358
AGAGGTCC	0.201
ACCCACCT	0.213
TCTTGGAA	0.089
CCCCCTCG	-0.135
GAAAGCGC	-0.115
TACCCGCA	0.364
GACAACCC	0.35
AACGCATT	0.0284
AAAGGGGT	0.32
CCCCTGCG	-0.17

Sequence	PBM E-score
ACGGATGG	-0.0981
AGTGTACC	0.0741
GAGTAACA	0.135
AACACCTA	0.0163
AGTCTGAT	-0.0553
CACAGTTC	-0.0558
CTAACCGA	-0.035
CGCCACTC	-0.113
GTGTTGAA	-0.0764
ACCCTGAG	0.378
CCCAACCA	0.123
AACCCTGC	0.385
GGGGGGTA	-0.0438
CTGATGGA	-0.254
CCACAACA	0.109
AGGGTAGC	0.313
AGGTTACT	0.457
AATAGGGG	0.0477
ACCAGCGG	0.0819
AGTTATAG	0.148
ACCCACAA	0.353
ATGTACCC	0.216
ATAACCGA	0.349
ACTAACCT	0.318
GCCACTAC	-0.0479

Sequence	PBM E-score
ACCTCAAA	0.326
GTCCTCTA	-0.0992
AAACCCCA	0.261
ATAAACCA	0.121
CGTTACGA	0.121
CGCTGCGC	-0.373
CGAATGAG	-0.106
AGCAGCCT	-0.168
ACCGTTAA	0.256
CGCAACTA	0.162
AGATCGCT	-0.204
AGCACCCA	-0.0894
GGTCAAGA	0.242
ACGGTACA	0.213
AACCATGC	0.156
ACGTAGGA	-0.12
CCGGGGTC	0.348
ATGGCCAG	0.268
CGGGCTCA	-0.323
ACAATGCA	0.0982
ACCCCGAA	0.384
GGTTAGTA	0.325
